Laboratory results as given in PubChem BioAssay (NCI).
This is part of a sample that, as a whole, favours compounds with a hit. Of some 79,000 tested, about 15% had one in any assay. Rule as the data show it: active = growth inhibition above about 70%; inactive = the rest.

Experiments:
[1] = NCI Yeast Anticancer Drug Screen. Data for the rad50 strain (AID 155);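 also: 0% = growth of vehicle-only cultures of the same strain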; settings: S. cerevisiae rad50 strain growth inhibition; at 50.0 µM; active compounds read high
Procedure, shortened: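 A DNA repair-deficient yeast mutant serves as the test organism; compound-induced growth inhibition is calculated against vehicle-treated cells.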

[2] = NCI Yeast Anticancer Drug Screen. Data for the mec2-1 strain (AID 157); settings: S. cerevisiae mec2-1 strain, at 50.0 µM, active compounds read high
Procedure, shortened: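 mec2-1 yeast strain, carrying an alteration in DNA damage repair or cell cycle control, was exposed to compounds; growth inhibition was measured relative to vehicle-treated controls.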

[3] = NCI Yeast Anticancer Drug Screen. Data for the mlh1 rad18 strain (AID 175); settings: S. cerevisiae mlh1 rad18 strain growth inhibition; at 50.0 µM; active compounds read high
Procedure, shortened: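 Growth inhibition of the yeast strain was measured after compound exposure and expressed relative to vehicle-treated controls. The strain carries defined defects in DNA damage repair.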

Measured: growth inhibition

S=c1[nH]nc(NC2CCCCC2)s1
inactive: [1] -4.4% | [2] -12% | [3] -7.1%

OCC1OC(Nc2ccccc2O)C(O)C(O)C1O (stereo unspecified)
inactive: [1] 41.5% | [2] 15.6% | [3] 25.7%

CN1C(=S)c2ccccc2S1(=O)=O
inactive: [1] -6.6% | [2] -14.4% | [3] 24.2%

O=C(CN1CCOCC1)Nc1cccc(C(F)(F)F)c1
inactive: [1] -33.7% | [2] -31.4% | [3] -35.4%

S=C(S)N1CCC(CCCC2CCN(C(=S)S)CC2)CC1
inactive: [1] -9.1% | [2] -22.1% | [3] -13.2%

COc1cc(-c2cc(=O)c3c(C)cc(O)cc3o2)cc(OC)c1OC
inactive: [1] -2.1% | [2] -9% | [3] 45.6%

COc1ccc(-c2cc(=O)c3c(C)cc(O)cc3o2)cc1OC
inactive: [1] 6.55% | [2] 7.6% | [3] 44.2%

CCCCCCCCCCCCCCCCOc1ccc(C(=O)NN)cc1N
inactive: [1] -18.6% | [2] -29.9% | [3] -14.6%

CCOC(=O)C(CNc1ccccc1)C(=O)OCC
inactive: [1] -25.4% | [2] -3.05% | [3] -11.7%

C=CCNC(=S)N/N=C\c1cc(OC)c(OC)c(OC)c1
inactive: [1] -18.8% | [2] -44.5% | [3] -34.6%

CN(c1ccccc1Cl)S(C)(=O)=O
inactive: [1] -4.2% | [2] -42.6% | [3] -0.25%

CCOC(=O)c1c(C)nc(C)c(C(=O)OCC)c1-c1cccc([N+](=O)[O-])c1
inactive: [1] 29.1% | [2] 2.35% | [3] 25.9%
